High-throughput results: PubChem BioAssay, National Center for Advancing Translational Sciences (NCATS)
Most compounds without a hit are left out; they make up all but 5.8% or so of the library.
KB-V1 cytotox – kills drug-selected multidrug resistant KB-V1 cells; KB-V1 MDR cells viability, CellTiter-Glo, 72 h; hit rate 3.4% among 400,000; Potency, µM (titrated, usually from 46.1 µM), actives largely listed as cytotoxic; note: nearly all actives have a fitted effect of over 60% in size
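Compound-treated KB-V1 multidrug-resistant cells, 72 h, 37 degrees C; viability by CellTiter-Glo. Fitted qHTS curves give the values.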
KB-3-1 tox – KB-3-1 parental cell cytotoxicity; KB-3-1 viability, CellTiter-Glo ATP luminescence, 72 h; Potency, µM (highest dose often 46.1 µM), actives largely listed as cytotoxic; hit rate 1.4% among 400,000; note: nearly all actives have a fitted effect of over 60% in size
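Screening of KB-3-1 cells (DMEM, 10% FBS, phenol-red free) ran from lowest to highest compound concentration; after 72 h at 37 °C viability was read luminescently and curves fitted.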
ALOX12 inh – inhibitors of human 12S-lipoxygenase ALOX12; P18054; purified 12hLO, xylenol orange hydroperoxide absorbance; Potency, µM (series often up to 108 µM), most hits filed as inhibitors; hit rate 1.1% among 580,000
Target sequence (P18054 whole entry, looked up): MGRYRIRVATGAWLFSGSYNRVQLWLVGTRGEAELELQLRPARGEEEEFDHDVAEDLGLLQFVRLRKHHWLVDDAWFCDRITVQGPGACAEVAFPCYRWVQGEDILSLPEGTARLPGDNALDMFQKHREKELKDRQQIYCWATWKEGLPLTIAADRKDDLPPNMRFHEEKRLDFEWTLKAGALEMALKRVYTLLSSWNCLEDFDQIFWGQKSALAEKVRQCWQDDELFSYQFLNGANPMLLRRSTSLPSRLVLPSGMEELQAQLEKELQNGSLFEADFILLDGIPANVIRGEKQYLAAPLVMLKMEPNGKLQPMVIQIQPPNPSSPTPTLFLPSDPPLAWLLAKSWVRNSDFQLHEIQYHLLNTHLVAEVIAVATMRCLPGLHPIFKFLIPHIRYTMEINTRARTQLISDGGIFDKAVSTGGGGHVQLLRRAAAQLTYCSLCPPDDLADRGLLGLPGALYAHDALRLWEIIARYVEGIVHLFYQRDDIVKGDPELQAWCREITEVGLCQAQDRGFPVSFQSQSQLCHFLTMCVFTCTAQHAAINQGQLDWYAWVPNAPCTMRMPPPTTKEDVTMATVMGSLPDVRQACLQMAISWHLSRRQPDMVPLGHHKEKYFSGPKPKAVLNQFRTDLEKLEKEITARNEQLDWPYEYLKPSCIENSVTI
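Purified human 12hLO (150 nM final) in 25 mM Hepes, 0.01% Triton X-100, pH 7.0 was preincubated 15 min at room temperature with compound. Then 40 uM arachidonic acid was added, 30 min. Hydroperoxide was read by Fe-XO absorbance ratio 573/405 nm.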
SW480 rereplic – induces DNA re-replication in SW480 colon adenocarcinoma cells | SW480 DNA re-replication, Hoechst DNA content imaging, 48 h | Potency, µM (top dose mostly 46.1 µM), usual class: activators | hit rate 1.8% among 340,000; note: nearly all actives have a fitted effect of over 55% in size
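Per well, 250 cells were exposed to pinned compound for 48 hr. Nuclear DNA was visualised with Hoechst (40 min, 37 C) and total object intensity recorded by fluorescence scanning.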
PINK1 modulator – modulators of PINK1 expression | AID 624263 | hit rate 0.2% among 410,000 | Potency, µM (series often up to 76.6 µM), hits mostly activators | PINK1 immunofluorescence, high-content cytometry, 24 h; active = well fitted activation curve with a large enough effect; inconclusive = small, poorly fitted or top-dose-only effect; cell line not stated here; note: nearly all actives have a fitted effect of over 65% in size
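Measures PINK1 amount and localization on or inside mitochondria by immunofluorescence. Stable cells get compounds at 5 concentrations for 24 hours before fixation and staining; CCCP controls included.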
MCF10A rerep – induces DNA re-replication in MCF 10a normal breast cells; MCF 10A DNA re-replication, Hoechst nuclear intensity, 48 h; Potency, µM (highest dose often 46.1 µM), most hits filed as activators; hit rate 2.9% among 350,000; note: nearly all actives have a fitted effect of over 50% in size
Of the large screens only hits and unclear results are named; the others gave an inactive call. Unless noted, calls come from the whole dose curve; as a rule, active = well fitted curve in the direction sought with a large enough effect; inconclusive = small, poorly fitted or top-dose-only effect, or another doubt; inactive = no such curve, though single readings can be large; an effect the other way counts as inactive or inconclusive.

O=C(CN1CC=C(c2ccccc2)CC1)NC(=O)NC1CCCCC1	MCF10A rerep 20.6µM
O=C(Cc1cccc(F)c1)N1CCN2CCS(=O)(=O)N(C3CC3)C(=O)C2C1 (configuration not stated)	none (no result: KB-V1 cytotox, KB-3-1 tox, SW480 rereplic, PINK1 modulator, MCF10A rerep)
Cc1ccc(-n2c(O)c(C=Nc3ccccc3N)c(=O)[nH]c2=O)cc1C	none
CC(=O)OCC1=C(C(=O)O)N2C(=O)[C@@H](N)[C@H]2SC1	none (no result: KB-V1 cytotox, KB-3-1 tox, SW480 rereplic, PINK1 modulator, MCF10A rerep)
Cc1ccccc1-c1ccc2n(c1=O)C[C@H]1C[C@@H]2CN(C(=O)NC2CCCCC2)C1	none (no result: KB-V1 cytotox, KB-3-1 tox, SW480 rereplic, PINK1 modulator, MCF10A rerep)
CCCn1c(C)c(C(=O)OCc2ccccc2)c2cc(O)ccc21	ALOX12 inh 35.5µM (no result: KB-V1 cytotox, KB-3-1 tox, SW480 rereplic, PINK1 modulator, MCF10A rerep)
COc1cc2c(cc1OCc1ccccc1)N(C(=O)CC(C)C)CC21CCN(C)CC1	none (no result: KB-V1 cytotox, KB-3-1 tox, SW480 rereplic, PINK1 modulator, MCF10A rerep)
CCOP(=O)(OCC)c1cccc(O)c1	MCF10A rerep inconclusive
Cc1nc(-c2cccs2)cc([C@H]2CN3CC[C@H]2C[C@@H]3COC(=O)Nc2ccc(C(C)C)cc2)n1	ALOX12 inh 45µM (no result: KB-V1 cytotox, KB-3-1 tox, SW480 rereplic, PINK1 modulator, MCF10A rerep)
CCOc1cc(-c2nc3c(C)cccn3c2NCC2CCCO2)ccc1O (configuration not stated)	KB-V1 cytotox 5.2µM, ALOX12 inh inconclusive
O=C(Cc1ccc(N(CCCl)CCCl)cc1)NC(Cc1ccc(Cl)cc1)C(=O)O (configuration not stated)	none
CC(C)CC(NC(=O)CCCNC(=O)CCC(=O)OC1O[C@H]2OC3(C)CC[C@H]4[C@H](C)CCC(C1C)C24OO3)C(=O)O (some centres not stated)	KB-V1 cytotox inconclusive, KB-3-1 tox 7.3µM, SW480 rereplic 8.2µM
CCOC(=O)[C@]12Cc3cc(Cl)ccc3[C@H]1N(CC(=O)OC)C(=O)c1ccccc12	KB-V1 cytotox 11.6µM, KB-3-1 tox 3.66µM (no result: ALOX12 inh, SW480 rereplic, MCF10A rerep)
O=c1[nH]c(=S)n(Cc2ccc(F)cc2)c(O)c1/C=N/N1CCCCCC1	ALOX12 inh 35.5µM, MCF10A rerep inconclusive
COc1cc2c(cc1OCc1ccc(Cl)cc1)N(Cc1ccccc1)CC21CCN(C(C)=O)CC1	ALOX12 inh 32µM (no result: KB-V1 cytotox, KB-3-1 tox, SW480 rereplic, PINK1 modulator, MCF10A rerep)
O=C(CCC1CCCC1)c1c(O)c2ccccc2oc1=O	KB-3-1 tox inconclusive, MCF10A rerep 18µM
Cc1cccc(N2CCc3c2nc2ccccc2c3N)c1	KB-V1 cytotox inconclusive, KB-3-1 tox inconclusive, ALOX12 inh inconclusive, PINK1 modulator inconclusive, MCF10A rerep 15µM
COc1ccc2[nH]c(C)c(CCNCc3cc(OC)c(OC)c(OC)c3)c2c1	KB-V1 cytotox inconclusive
C[C@H]1[C@H](OC(=O)CCC(=O)NCc2ccc(C(=O)O)cc2)O[C@@H]2O[C@@]3(C)CC[C@H]4[C@H](C)CC[C@@H]1C24OO3	KB-V1 cytotox 15µM, KB-3-1 tox 8.2µM, SW480 rereplic inconclusive, MCF10A rerep inconclusive (no result: ALOX12 inh)
O=C1Nc2ccccc2/C1=C/c1cnc[nH]1	KB-V1 cytotox inconclusive, SW480 rereplic inconclusive, MCF10A rerep inconclusive
CC1(C(=O)O)CCCC2(C)c3cc(O)ccc3CCC12 (configuration not stated)	MCF10A rerep 18.4µM
C#C[C@H]1CN2CC[C@H]1C[C@@H]2COC(=O)NCCC	ALOX12 inh 8.9µM (no result: KB-V1 cytotox, KB-3-1 tox, SW480 rereplic, PINK1 modulator, MCF10A rerep)
CCN(CC)P(=S)(c1c(C)nc2ccccn12)c1c(C)nc2ccccn12	KB-3-1 tox inconclusive, SW480 rereplic 10.3µM
CC(C)(C)c1cc(O)ccc1O	ALOX12 inh inconclusive, SW480 rereplic inconclusive, MCF10A rerep 30µM (no result: KB-V1 cytotox, KB-3-1 tox, PINK1 modulator)
CCC(CC)c1cc([C@H]2CN3CC[C@H]2C[C@@H]3CNC(=O)c2ccc(C)cc2)nc(-c2ccncc2)n1	none (no result: KB-V1 cytotox, KB-3-1 tox, SW480 rereplic, PINK1 modulator, MCF10A rerep)
CN(C(=O)CN1CC=C(c2ccccc2)CC1)c1c(N)n(Cc2ccccc2)c(=O)[nH]c1=O	none
O=C1NC(=O)N(c2ccccc2F)C(=O)/C1=C/c1cn(CC(=O)N2CCOCC2)c2ccccc12	ALOX12 inh inconclusive, MCF10A rerep 20.6µM
C#C[C@@H]1CC2C3CCC4=CC(=O)CCC4C3CCC2(CC)C1O (some centres not stated)	none (no result: KB-V1 cytotox, KB-3-1 tox, SW480 rereplic, PINK1 modulator, MCF10A rerep)
O=c1[nH]c(CN2CC=C(c3ccccc3)CC2)nc2scc(-c3ccccc3)c12	KB-V1 cytotox inconclusive, KB-3-1 tox inconclusive, MCF10A rerep 18.4µM
C[C@H]1CCCC=CC2C[C@H](O)C[C@@H]2[C@H](O)C=CC(=O)O1 (some centres not stated)	KB-V1 cytotox 0.018µM, KB-3-1 tox 0.0073µM (no result: SW480 rereplic, MCF10A rerep)
